In all, about 9,900 compounds went through this assay and about 90 (0.9%) were called active. Roughly 2% stayed inconclusive and do not appear here. Shown is part of a subset that was picked to be rich in actives. Values without a mark were called inactive.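 The calls were made as follows: active = mean normalized replicate activity at least 50 and at least half of replicates each reaching 50; inconclusive = only one of the two criteria met; inactive = neither criterion met.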

A short description of this assay: reduction of CTGF mRNA in DLD1 cells – DLD1 colon cancer cells, RT-qPCR, single point, primary screen (AID 743449).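 Also: 0% = neutral control wells and 100% = dasatinib control wells; higher means stronger suppression of CTGF expression like dasatinib.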 Particulars: 24 h, at 12.5 µM, hits give high values. (Quantitative PCR measures a nucleic acid by following its amplification.)
A word on the inhibition: it is the relative decrease from the control value, in per cent. As to `COCC(=O)N1[C@H](CO)[C@@H](c2ccccc2)C12CN(C(=O)c1ccccc1)C2`, the inhibition was -0.941%.
With `CCCNC(=O)N1[C@@H](C#N)[C@@H](c2ccc(C#Cc3cccc(F)c3)cc2)[C@@H]1CO`, the inhibition was 40.6%.
With `COc1ccc2c3c([nH]c2c1)[C@H](CO)NCC31CN(C(=O)Nc2c(C)noc2C)C1`, the inhibition is -10.8%.
The figure for `CCCNC(=O)N1[C@H](C#N)[C@H](c2ccc(C#Cc3cccc(F)c3)cc2)[C@H]1CO` is 12.2%; for `Cc1noc(C)c1S(=O)(=O)N(C)C[C@H]1OCCCC[C@H](C)Oc2ccc(NC(=O)CCC(F)(F)F)cc2C(=O)N([C@@H](C)CO)C[C@@H]1C` it is 8.01%.
Regarding `CC(=O)N1[C@H](CO)[C@H](c2ccccc2)[C@@H]1CN(C(=O)c1ccccc1F)C(C)C`, the inhibition was 13%.
Take `COc1cccc(NC(=O)N2C[C@H](O)COC[C@H]3O[C@H](CC(=O)N(C)C)CC[C@@H]32)c1`: the inhibition is -3.69%.
Consider `C/C=C/c1ccc([C@@H]2[C@H](CO)N(CC3CCCC3)C23CN(S(=O)(=O)CC)C3)cc1`, for which the inhibition is -25.3%.
In the case of `O=C(Nc1ccc(C(F)(F)F)cc1)Nc1ccc2c(c1)[C@@H]1C[C@H](CC(=O)N3CCc4ccccc4C3)O[C@@H](CO)[C@@H]1O2`, the inhibition was -25%.
As for `COc1ccc2c3c(n(C)c2c1)[C@@H](CO)N(C(C)=O)CC31CN(S(=O)(=O)c2ccccc2)C1`, the inhibition was 1.07%.
As to `C[C@@H]1CN([C@H](C)CO)C(=O)c2ccccc2-c2ccccc2CO[C@@H]1CN(C)Cc1ccccc1C(F)(F)F`, the inhibition was 69.6% (active).
As for `N#Cc1cccc(-c2ccc3c(c2)[C@H]2[C@H](CCN2S(=O)(=O)c2ccc(F)cc2)[C@H](CO)N3)c1`, the inhibition was 20.1%.
The result for `CO[C@@H]1CN(C)C(=O)c2ccc(NC(=O)c3nc4ccccc4s3)cc2OC[C@@H](C)N(Cc2cccnc2)C[C@@H]1C` reads 1.63%; that for `COc1ccccc1C#Cc1ccc([C@H]2[C@H](CO)N3CCCCN(C(=O)C4CCC4)C[C@@H]23)cc1`, 68.7% (active); that for `COc1cccc(S(=O)(=O)N[C@H]2CC[C@H](CC(=O)NC3Cc4ccccc4C3)O[C@H]2CO)c1`, 3.79%.
With `C[C@@H]1CC=CC[C@@H](c2cccc(Cl)c2)NC(=O)[C@@H](Cc2ccccc2)N(C)C(=O)c2ccccc2O1` (mixture of isomers), the inhibition is 67.5% (active).
The figure for `C[C@H]1CC=CC[C@H](c2cccc(Cl)c2)NC(=O)[C@H](Cc2ccccc2)N(C)C(=O)c2ccccc2O1` (mixture of isomers) is -228%; for `CO[C@@H](CN(C)S(=O)(=O)c1ccc(F)cc1)[C@H](C)CN(Cc1ccccc1Cl)[C@H](C)CO` it is -18%.
With `CO[C@@H](CN(C)S(=O)(=O)c1ccc(C)cc1)[C@H](C)CN([C@@H](C)CO)S(=O)(=O)c1cccc(Cl)c1`, the inhibition was 78.9% (active).
Consider `C[C@H]1CN([C@@H](C)CO)C(=O)c2cc(C#Cc3ccccc3)cnc2O[C@@H]1CN(C)C(=O)c1ccccc1`, for which the inhibition was 34.5%.
On to `O=S(=O)(Cc1ccccc1)N1CC2(C1)[C@H](c1ccccc1)[C@H](CO)N2CC1CCCC1`, for which the inhibition was 63.5% (active).
Regarding `CO[C@@H]1CN(C)C(=O)c2cc(NC(=O)Nc3ccccc3F)ccc2OC[C@H](C)N(CCC(F)(F)F)C[C@H]1C`, the inhibition is 21%.
Turning to `COc1cccc(NC(=O)C[C@@H]2CC[C@@H]3[C@@H](COc4ccc(NC(=O)C5CC5)cc4C(=O)N3C)O2)c1`, the inhibition is -24.6%.
The figure for `C[C@@H]1CN([C@@H](C)CO)C(=O)c2ccccc2-c2ccccc2CO[C@@H]1CN(C)Cc1ccc(Oc2ccccc2)cc1` is 44.4%; for `CO[C@@H]1CN(C)C(=O)c2cc(NS(=O)(=O)c3ccccc3C)ccc2OC[C@@H](C)N(S(=O)(=O)c2ccccc2)C[C@H]1C` it is 75.2% (active); for `CCC(=O)N1C[C@H](C)[C@@H](OC)CN(C)C(=O)c2ccc(NC(=O)CC(F)(F)F)cc2OC[C@@H]1C` it is -9.99%.
Take `COc1cccc(NC(=O)C[C@@H]2CC[C@@H]3[C@H](COc4ccc(NS(=O)(=O)c5cccc(F)c5)cc4C(=O)N3C)O2)c1`: the inhibition was -76.5%.
`C[C@H](O)C#Cc1ccc([C@@H]2[C@H]3CN(C(=O)c4ccc5c(c4)OCO5)CCCCN3[C@H]2CO)cc1`: the inhibition was -48.5%.
Turning to `CO[C@H](CN(C)S(=O)(=O)c1ccc(C)cc1)[C@@H](C)CN([C@@H](C)CO)S(=O)(=O)c1cccc(Cl)c1`, the inhibition was 6.82%.
For `O=C(Nc1ccccc1)[C@@H]1[C@@H](CO)[C@@H]2Cn3c(cccc3=O)[C@H]1N2C(=O)c1ccc(F)cc1`, the inhibition was 51.2% (active).
The figure for `CC(C)(C)[S@](=O)N1Cc2cc(C(=O)NC3CCC3)nc(-c3cccc(-c4ccccc4F)c3)c2[C@@H]1CCO` is 41%; for `C[C@H](CO)N1C[C@H](C)[C@@H](CN(C)Cc2cccc(C(F)(F)F)c2)OCc2cnnn2CCCC1=O` it is -35.1%; for `C[C@@H]1CN([C@@H](C)CO)S(=O)(=O)c2ccc(C#Cc3cccc(F)c3)cc2O[C@@H]1CN(C)S(=O)(=O)c1cn(C)cn1` it is 40.9%.
Turning to `C[C@@H]1CN([C@H](C)CO)C(=O)c2cc(C#Cc3ccccc3)cnc2O[C@@H]1CN(C)C(=O)c1ccccc1`, the inhibition was 14.1%.
On to `CO[C@@H](CN(C)S(=O)(=O)c1ccc(C)cc1)[C@H](C)CN([C@H](C)CO)S(=O)(=O)c1cccc(Cl)c1`, for which the inhibition is 93.3% (active).
Turning to `COc1ccccc1-c1cccc(-c2nc(C(=O)NCc3ccncc3)cc3c2[C@@H](CCO)N([S@](=O)C(C)(C)C)C3)c1`, the inhibition was 20%.
For `O=C(C1CCOCC1)N1CC2(C1)[C@H](c1ccccc1)[C@@H](CO)N2C(=O)CC1CC1`, the inhibition is -35.8%.
The result for `CO[C@@H]1CN(C)C(=O)c2cc(NS(=O)(=O)c3cccc(Cl)c3)ccc2OC[C@H](C)NC[C@@H]1C` reads 4.93%; that for `CCCC(=O)N1CC2(C1)CN(CC1CC1)[C@@H](CO)c1[nH]c3cc(OC)ccc3c12`, -16.5%; that for `O=C(CC1CC1)N1CC(=O)N2[C@H](C1)[C@@H](c1ccc(/C=C/c3ccccc3)cc1)[C@@H]2CO`, 16.9%.
As to `C[C@@H]1CN([C@H](C)CO)C(=O)c2ccccc2-c2ccccc2CO[C@@H]1CN(C)Cc1cccc2c1OCCCO2`, the inhibition is 59.4% (active).
As to `C[C@H]1CN([C@@H](C)CO)C(=O)CCCn2nncc2CO[C@H]1CN(C)C(=O)Nc1ccc2c(c1)OCCO2`, the inhibition was -11.1%.
For the compound `O=C(c1cccc(F)c1)N1CCCCN2[C@H](CO)[C@H](c3ccc(C#CC4(O)CCCC4)cc3)[C@@H]2C1`, the inhibition is 58.8% (active).
On to `C[C@@H](NC(=O)C[C@@H]1C[C@H]2c3cc(NS(=O)(=O)c4ccc(F)cc4)ccc3O[C@H]2[C@@H](CO)O1)c1ccccc1`, for which the inhibition was -0.447%.
The figure for `O=C(C[C@@H]1CC[C@@H]2[C@H](COC[C@@H](O)CN2C(=O)c2cnccn2)O1)N1CCN(c2ccccc2)CC1` is -2.5%.
As to `O=C(c1cccc(F)c1)N1CCCCN2[C@H](CO)[C@H](c3ccc(C#CC4(O)CCCC4)cc3)[C@H]2C1`, the inhibition was 11.6%.
Regarding `C[C@@H](NC(=O)C[C@H]1C=C[C@H](NS(=O)(=O)c2cccc(F)c2)[C@H](CO)O1)c1ccccc1`, the inhibition is -23.7%.

The record behind these values is PubChem BioAssay AID743449 (Broad Institute, 2014).
